In PubChem BioAssay (NCATS):
Records with an inconclusive call do not appear. Activity calls are given as the source filed them. The call rests on the fitted dose curve; in most records, active means well fitted curve in the direction sought with a large enough effect; inconclusive means small, poorly fitted or top-dose-only effect, or another doubt; inactive means no such curve, though single readings can be large; an effect the other way counts as inactive or inconclusive.

Legend:
[1] = MultiTox-Fluor Cytotoxicity Assay - LYMP1-001 - Dead Cells (AID 946)
In short: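 Seed 2500 LYMP1-001 cells/well, incubate 5 hr at 37 C; add compound, 16 hr at 37 C; add MultiTox-Fluor reagent, 60 min RT; read dead-cell fluorescence Ex/Em=485/520. Normalize to DMSO and 15 uM tetraoctylammonium bromide.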

[2] = MultiTox-Fluor Cytotoxicity Assay - LYMP1-001 - Live Cells (AID 947)
[3] = MultiTox-Fluor Cytotoxicity Assay - LYMP1-003 - Live Cells (AID 962);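 further: cells exposed to compound for 16 hours at 37 °C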
In short: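 Live-cell protease activity (GF-AFC substrate, 405/510 nm, 60 min at room temperature) after 16 h, 37 C compound exposure of human lymphoblastoid LYMP1-003 cells; concentration-response fitted to the Hill equation for AC50.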

[4] = Cell Viability - LYMP1-003 - Assay at 24 hr (AID 963)
In short: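 Concentration-response qHTS: ATP loss measured by CellTiter-Glo luminescence after 24 h compound exposure at 37 C. Cells were LYMP1-003 human lymphoblastoid, 2500 per well. AC50 derived via standard Hill equation modeling.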

[5] = Cell Viability - LYMP2-015 (AID 971); further: nearly all actives have a fitted effect of over 55% in size
In short: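 Cytotoxicity readout: decrease in intracellular ATP (CellTiter-Glo luminescence) in 2500 LYMP2-015 lymphoblastoid cells/well after 24 h compound exposure at 37 C. Concentration-response data fitted with the standard Hill equation to give AC50.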

[6] = Cell Viability - LYMP2-017 (AID 972); further: nearly all actives have a fitted effect of over 55% in size
In short: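 CellTiter-Glo luminescence (cellular ATP, 30 min RT) measured cytotoxicity after 24 hr compound treatment at 37 C. Cells were a human lymphoblastoid line, LYMP2-017, plated at 2500/well and incubated 5 hr first; concentration-response fitted with Hill equation for AC50.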

[7] = Cell Viability - LYMP2-019 (AID 973); further: nearly all actives have a fitted effect of over 55% in size
In short: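 AC50 values come from Hill-equation fits of luminescent intracellular ATP (CellTiter-Glo, 30 min, room temperature) following 24 h compound exposure at 37 C. Cells: LYMP2-019 lymphoblastoid line, 2500 per well, in complete culture medium.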

[8] = Cell Viability - LYMP2-021 (AID 974); further: nearly all actives have a fitted effect of over 55% in size
In short: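 AC50 values come from Hill-equation fits to CellTiter-Glo luminescence (ATP content), read after 24 hour compound exposure at 37 C of 2500 LYMP2-021 lymphoblastoid cells/well; tetraoctylammonium bromide as positive control.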

[9] = Cell Viability - LYMP2-023 (AID 975); further: nearly all actives have a fitted effect of over 55% in size
In short: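 Intracellular ATP, read by CellTiter-Glo luminescence, reports viability after 24 hr compound exposure at 37 C. 2500 lymphoblastoid cells/well (LYMP2-023) seeded 5 hr beforehand; Hill fits give AC50; positive control tetraoctylammonium bromide.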

[10] = Cell Viability - LYMP2-006 (AID 978); further: nearly all actives have a fitted effect of over 60% in size
In short: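 Human lymphoblastoid cells (LYMP2-006), 2500/well in complete medium, were treated with compound for 24 hr at 37 C. Cellular ATP was read by CellTiter-Glo luminescence after 30 min, and AC50 values came from Hill-equation fits of concentration-response data.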

[11] = Cell Viability - LYMP2-007 (AID 979);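 further: cells exposed to compound for 24 h before reading; nearly all actives have a fitted effect of over 60% in size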
In short: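 AC50 values come from Hill-equation fits of luminescent intracellular ATP (CellTiter-Glo, 30 min, room temperature) following 24 h compound exposure at 37 C. Cells: LYMP2-007 lymphoblastoid line, 2500 per well, in complete culture medium.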

[12] = Cell Viability - LYMP2-008 (AID 980); further: nearly all actives have a fitted effect of over 60% in size
In short: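 Cytotoxicity determined from ATP-dependent luciferase luminescence (CellTiter-Glo) following 24 h compound exposure of human lymphoblastoid LYMP2-008 cells at 37 C. Concentration-response data fitted to the Hill equation to give AC50.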

[13] = Cell Viability - LYMP2-010 (AID 981); further: nearly all actives have a fitted effect of over 55% in size
In short: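 CellTiter-Glo ATP luminescence measured cytotoxicity after 24 h compound exposure at 37 C. LYMP2-010 cells were seeded at 2500/well, with tetraoctylammonium bromide as control; concentration-response curves gave AC50 values by the Hill equation.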

[14] = Cell Viability - LYMP2-012 (AID 982)
[15] = Cell Viability - LYMP2-014 (AID 983); further: nearly all actives have a fitted effect of over 50% in size
In short: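 Intracellular ATP loss, read by luciferase luminescence, measures acute cytotoxicity after 24 h compound exposure of lymphoblastoid LYMP2-014 cells (2500/well, 37 C). Concentration-response data fitted to the Hill equation for AC50.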

[16] = Cell Viability - LYMP2-016 (AID 984); further: nearly all actives have a fitted effect of over 55% in size
In short: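 Human lymphoblastoid LYMP2-016 cells, 2500 per well, treated with compounds for 24 h at 37 C. Viability read as intracellular ATP by CellTiter-Glo luminescence after 30 min at room temperature; AC50 from Hill fits of concentration-response.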

[17] = Cell Viability - LYMP2-018 (AID 985); further: nearly all actives have a fitted effect of over 50% in size
In short: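 Viability read as CellTiter-Glo luminescence (cellular ATP) after 24 hr compound exposure at 37 C of 2500 LYMP2-018 lymphoblastoid cells/well, pre-plated 5 hr. Hill-equation modelling gave AC50.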

[18] = Cell Viability - LYMP2-020 (AID 986); further: nearly all actives have a fitted effect of over 55% in size
In short: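 Cytotoxicity in qHTS format: luminescent ATP readout from CellTiter-Glo after 24 h compound exposure at 37 C in complete medium. LYMP2-020 lymphoblastoid cells were seeded at 2500/well; concentration-response data fitted to the Hill equation for AC50.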

[19] = Cell Viability - LYMP2-024 (AID 988); further: nearly all actives have a fitted effect of over 60% in size
In short: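 Cytotoxicity was taken as a decrease in ATP (CellTiter-Glo luminescence) after 24 hr compound exposure at 37 C of LYMP2-024 lymphoblastoid cells, 2500 cells/well. Concentration-response data were fitted to the Hill equation to give AC50.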

[20] = Cell Viability - LYMP2-026 (AID 989); further: nearly all actives have a fitted effect of over 50% in size
In short: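 Cytotoxicity read as ATP-dependent luminescence (CellTiter-Glo, 30 min room temperature) after 24 h compound treatment at 37 C. LYMP2-026 lymphoblastoid line seeded at 2500 cells/well; AC50 derived by standard Hill equation.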

Measured: Potency
Potency means the concentration at half of the fitted maximal effect.

O=Nc1ccc(Nc2ccccc2)cc1
active: [1] 5.01 µM | [2] 7.94 µM | [3] 6.31 µM | [4] 10 µM | [5] 3.98 µM | [6] 6.31 µM | [7] 3.98 µM | [8] 5.01 µM | [9] 6.31 µM | [10] 7.94 µM | [11] 5.01 µM | [12] 7.94 µM | [13] 5.01 µM | [14] 7.94 µM | [15] 6.31 µM | [16] 6.31 µM | [17] 3.98 µM | [18] 5.01 µM | [19] 2.51 µM | [20] 6.31 µM

C=CC(=O)OCC(CO)(COC(=O)C=C)COC(=O)C=C
active: [1] 7.94 µM | [2] 6.31 µM | [3] 3.98 µM | [4] 6.31 µM | [5] 5.01 µM | [6] 5.01 µM | [7] 3.98 µM | [8] 3.98 µM | [9] 6.31 µM | [10] 5.01 µM | [11] 5.01 µM | [12] 5.01 µM | [13] 3.98 µM | [14] 3.98 µM | [15] 5.01 µM | [16] 5.01 µM | [17] 3.98 µM | [18] 3.98 µM | [19] 3.16 µM | [20] 6.31 µM

c1cc(OCC2CO2)cc(OCC2CO2)c1 (stereo unspecified)
active: [5] 39.8 µM | [6] 39.8 µM | [7] 39.8 µM | [8] 39.8 µM | [9] 50.1 µM | [10] 39.8 µM | [11] 39.8 µM | [12] 39.8 µM | [13] 31.6 µM | [14] 31.6 µM | [15] 39.8 µM | [16] 25.1 µM | [17] 31.6 µM | [18] 39.8 µM | [19] 39.8 µM | [20] 39.8 µM
